The experiment deals with thyroid hormone receptor (endogenous TRα and TRβ). More on the design: species or system GH3-TRE-Luc (rat pituitary); GH3-TRE-Luc luciferase reporter, antagonist mode against 1 nM T3, loss of signal, qHTS.
[1] abbreviates: read-out: Average AC50 (uM) GH3-TRE-Antag, antagonist mode, 1 nM T3, no GH3 cytotoxicity hit, Average AC50 (uM) GH3-TRE-Antag, 24 h.
The mark [2] stands for this setting: read-out: Average AC50 (uM) GH3-TRE-Antag, antagonist mode, 1 nM T3, no GH3 cytotoxicity hit.

Where a name gives a salt, the structure may show the parent alone. Read-outs that look alike come from different tables or passages of the source. A value given as a limit tells only on which side of the number the result lay.

Usually AC50 stands for the concentration giving half of the maximal activity seen. On to `Nc1ccc2cc3ccc(N)cc3nc2c1` [Proflavin hydrochloride], for which the concentration at half-maximal activity (AC50) under setting [1] turned out to be 3.25 µM.
Consider `CCCCCCn1cc[n+](C)c1` [1-Hexyl-3-methylimidazolium trifluoromethanesulfonate], for which, under setting [1], the AC50 was found to be 52.5 µM.
Turning to `CC1=C2[C@H](/C=C(\C)C(=O)O)CC[C@@H](C)[C@H]2CC1` [Valerenic acid], the half-maximal activity concentration (AC50) under setting [2] was 57.5 µM.
For the compound `CC(C)C(C(=O)OC(C#N)c1cccc(Oc2ccccc2)c1)c1ccc(Cl)cc1` (centres unmarked) [Fenvalerate], the half-maximal activity concentration (AC50) under setting [2] is 37.1 µM.
For `CCCCCCCCCCCC(=O)O` [Dodecanoic acid], the half-maximal activity concentration (AC50) under setting [2] was found to be 68.4 µM.
Same read-out and setting: with `CN(CCOc1ccc(CC2SC(=O)NC2=O)cc1)c1ccccn1` (centres unmarked) [Rosiglitazone maleate] the figure was 75.1 µM; with `CC(C)c1cccc(C(C)C)c1O` [Propofol], above 50 µM; with `Oc1ccc2ccc3cccc4ccc1c2c34` [1-Hydroxypyrene], 55.7 µM.
Still for that read-out and setting: with `Oc1cc(Cl)cc(Cl)c1` [3,5-Dichlorophenol] the figure was 54 µM; with `CC(C)=CCC/C(C)=C/C=C/C(C)=C/C=C/C(C)=C/C=C/C=C(C)/C=C/C=C(C)/C=C/C=C(\C)CCC=C(C)C` [Lycopene], 31.7 µM.
The same measure, in the same setting: the value for `CNC(=S)NC` [N,N'-Dimethylthiourea] was 72 µM.
For `CC(C)(C)c1ccccc1O` [2-tert-Butylphenol], the half-maximal activity concentration (AC50) under setting [2] came out at 84.6 µM.
`Cc1nc2ccccc2n1Cc1ccc(Cl)cc1` [Chlormidazole]: under setting [2], the concentration at half-maximal activity (AC50) was 5.9 µM.
For `CC(C)N(C(=O)COc1nnc(C(F)(F)F)s1)c1ccc(F)cc1` [Flufenacet], the half-maximal activity concentration (AC50) under setting [2] is 53.2 µM.
In the case of `Cc1cccc(C(C)(C)C)c1O` [2-tert-Butyl-6-methylphenol], under setting [2], the AC50 was found to be 75.7 µM.
In the case of `CCOC(=O)OC1=C(c2cc(C)ccc2C)C(=O)N[C@]12CC[C@@H](OC)CC2` [Spirotetramat], the concentration at half-maximal activity (AC50) under setting [2] is 69.7 µM.
`NC(=O)C1(N2CCCCC2)CCN(CCCC(=O)c2ccc(F)cc2)CC1` [Pipamperone dihydrochloride]: the AC50 under setting [2] is 25.9 µM.
As for `CCCCCC[n+]1ccccc1` [1-Hexylpyridinium bromide], the AC50 under setting [1] was 62.1 µM.
Turning to `CC(C(=O)O)c1ccc2c(c1)CC(=O)c1ccccc1S2` (centres unmarked) [Zaltoprofen], under setting [2], the AC50 turned out to be 29.1 µM.
Same read-out and setting: with `Cn1c(CCCC(=O)O)nc2cc(N(CCCl)CCCl)ccc21` [Bendamustine] the figure was 28 µM; with `C[C@]12C=CC(=O)N[C@@H]1CC[C@@H]1[C@@H]2CC[C@]2(C)[C@@H](C(=O)Nc3cc(C(F)(F)F)ccc3C(F)(F)F)CC[C@@H]12` [Dutasteride], 3.44 µM.
As for `NC(=O)Nc1ccc(Cl)c(Cl)c1` [3,4-Dichlorophenylurea], the concentration at half-maximal activity (AC50) under setting [2] was 52.4 µM.
As for `CCCCCCC[N+](CC)(CC)CCCCc1ccc(Cl)cc1` [Clofilium tosylate], the AC50 under setting [2] amounted to 16.3 µM.
The same measure, in the same setting: with `CCCCCCOc1ccccc1C(N)=O` [Exalamide] the figure was 30.7 µM; with `CC(C)C(C(=O)OC(C#N)c1cccc(Oc2ccccc2)c1)c1ccc(OC(F)F)cc1` (centres unmarked) [Flucythrinate], 32.5 µM; with `Cc1cc(O)c2c(O)c3c(O)cccc3cc2c1` [Chrysarobin], 28.1 µM.
On the same count and under the same terms, the value for `CCC(C)COC(=O)CC(C)C` (centres unmarked) [2-Methylbutyl isovalerate] was 71.8 µM; that for `C=C1C[C@@H]2[C@H](CC[C@]3(C)C(=O)CC[C@@H]23)[C@@]2(C)C=CC(=O)C=C12` [Exemestane] was 34.6 µM; that for `Nc1cc(S(=O)(=O)O)cc2cc(S(=O)(=O)O)cc(O)c12` [Monosodium 8-amino-1-naphthol-3,6-disulfonate monohydrate] was 52.6 µM.
Still for that read-out and setting: the value for `CCOC(=O)c1c(N)sc2c1CCN(Cc1ccccc1)C2` [Tinoridine] was 37.8 µM.
Take `CCCCC(CC)C(=O)OCCOCCOCCOCCOC(=O)C(CC)CCCC` (centres unmarked) [Tetraethylene glycol di(2-ethylhexanoate)]: the half-maximal activity concentration (AC50) under setting [2] stood at 82.3 µM.
Still for that read-out and setting: the value for `CC(=O)O[C@]1(C(C)=O)CC[C@H]2[C@@H]3C=C(C)C4=CC(=O)CC[C@]4(C)[C@H]3CC[C@@]21C` [Megestrol acetate] was above 20 µM; that for `COC(=O)[C@@H]1[C@H]2C[C@H]3c4[nH]c5ccccc5c4CCN3C[C@@H]2CC[C@@H]1O` [Yohimbine] was 43.8 µM; that for `Nc1ccc(C(=O)OCCCOC(=O)c2ccc(N)cc2)cc1` [Propane-1,3-diyl bis(4-aminobenzoate)] was 59.8 µM.
In the case of `CC(C)(O)C(=O)Nc1ccc([N+](=O)[O-])c(C(F)(F)F)c1` [Hydroxyflutamide], the half-maximal activity concentration (AC50) under setting [2] was above 70 µM.
Same read-out and setting: the value for `O=C(Nc1ccc([N+](=O)[O-])cc1)Nc1ccc([N+](=O)[O-])cc1` [4,4'-Dinitrodiphenylurea] was 0.491 µM.
Still for that read-out and setting: with `CCC(=O)/C=C/c1ccc(OC)cc1` [1-(4-Methoxyphenyl)-1-pentene-3-one] the figure was 79.8 µM; with `COc1cccc(N)c1` [3-Methoxyaniline], 80.8 µM; with `Cc1cccc(Nc2ccccc2C(=O)O)c1C` [Mefenamic acid], 27.4 µM.
Still for that read-out and setting: the value for `[H]/N=C(\N/C(=N/[H])Nc1ccc(Cl)cc1)NC(C)C` [Proguanil hydrochloride] was 2.32 µM.
For the compound `CC[C@H](C)C(=O)O[C@H]1CCC=C2C=C[C@H](C)[C@H](CC[C@@H]3C[C@@H](O)CC(=O)O3)[C@H]21` [Mevastatin], under setting [2], the AC50 came out at 30.9 µM.
Same read-out and setting: the value for `CC1(C)[C@H](/C=C(\Cl)C(F)(F)F)[C@@H]1C(=O)O[C@@H](C#N)c1cccc(Oc2ccccc2)c1` [?-Cyhalothrin] was 33.9 µM.
Turning to `CC(C)c1c(C(=O)Nc2ccccc2)c(-c2ccccc2)c(-c2ccc(F)cc2)n1CC[C@@H](O)C[C@@H](O)CC(=O)O` [Atorvastatin calcium], the AC50 under setting [1] turned out to be 14.2 µM.
On the same count and under the same terms, with `CCCCCCn1cc[n+](C)c1` [1-Hexyl-3-methylimidazolium hexafluorophosphate] the figure was 53.8 µM; with `CCCCCCCCCCCCOS(=O)(=O)O` [Ammonium dodecyl sulfate], 80.2 µM.
`S=P(N1CC1)(N1CC1)N1CC1` [Thiotepa]: under setting [2], the AC50 was 37.9 µM.
On to `CC1CC(OC(=O)C(O)c2ccccc2)CC(C)(C)C1` (centres unmarked) [Cyclandelate], for which, under setting [2], the AC50 came to 44.8 µM.
The same measure, in the same setting: the value for `CCOC(=O)NCCOc1ccc(Oc2ccccc2)cc1` [Fenoxycarb] was 75.9 µM; that for `CCCCC(C#N)(Cn1cncn1)c1ccc(Cl)cc1` (centres unmarked) [Myclobutanil] was 79 µM.
As to `CN(C)c1ccc(O)c2c1C[C@H]1C[C@H]3[C@H](N(C)C)C(O)=C(C(N)=O)C(=O)[C@@]3(O)C(O)=C1C2=O` [Minocycline hydrochloride], the AC50 under setting [2] stood at 44.9 µM.
Still for that read-out and setting: the value for `CCC(C)(C)C(=O)OC1=C(c2ccc(Cl)cc2Cl)C(=O)OC12CCCCC2` [Spirodiclofen] was 51.5 µM; that for `CCCCOc1cc(C(=O)OCCN(CC)CC)ccc1N` [Benoxinate hydrochloride] was 11.8 µM; that for `CC1(C)[C@H](C=C(Cl)Cl)[C@H]1C(=O)O[C@H](C#N)c1cccc(Oc2ccccc2)c1` [Cypermethrin] was above 50 µM.
On the same count and under the same terms, the value for `OCCN1CCNCC1` [1-Piperazineethanol] was 74.1 µM; that for `CCCCCCCCCCCCCCCCCCCCCC(=O)Nc1ccn([C@@H]2O[C@H](CO)[C@@H](O)[C@@H]2O)c(=O)n1` [Enocitabine] was 17.3 µM; that for `Nc1nc(N)c2nc(-c3ccccc3)c(N)nc2n1` [Triamterene] was 39.2 µM.
For `CCCCCC[n+]1ccccc1` [1-Hexylpyridinium trifluoromethanesulfonate], under setting [1], the AC50 came to 45.4 µM.
`O=[N+]([O-])c1cc[n+]([O-])cc1` [4-Nitropyridine-1-oxide]: the AC50 under setting [2] turned out to be 80.5 µM.
Consider `CCCCCCCC(=O)Oc1c(Br)cc(C#N)cc1Br` [Bromoxynil octanoate], for which the AC50 under setting [2] is 74 µM.
With `CCCN(CCC)C(=O)Cc1c(-c2ccc(Cl)cc2)nc2ccc(Cl)cn12` [Alpidem], under setting [2], the AC50 was 25.1 µM.
Same read-out and setting: the value for `CCc1cccc(C)c1N(C(=O)CCl)C(C)COC` (centres unmarked) [Metolachlor] was 77 µM; that for `C=C1C[C@H]2[C@@H]3C=C(C)C4=CC(=O)CC[C@]4(C)[C@H]3CC[C@]2(C)[C@@]1(OC(C)=O)C(C)=O` [Melengestrol acetate] was 26.6 µM.
With `Oc1ccccc1Cc1ccccc1O` [2,2'-Bisphenol F], under setting [2], the AC50 is above 90 µM.
Still for that read-out and setting: with `Nc1c(Br)cc(Br)cc1CN[C@H]1CC[C@H](O)CC1` [Ambroxolhydrochloride] the figure was 24.9 µM; with `O=C1CCCCCCCCCCOCCCCO1` [12-Oxahexadecanolide], 43.5 µM.
Same read-out and setting: with `O=c1[nH]c(=O)n([C@H]2C[C@H](O)[C@@H](CO)O2)cc1C(F)(F)F` [Trifluridine] the figure was 23.4 µM.
Take `N=C(N)NC(=O)c1nc(Cl)c(N)nc1N` [Amiloride hydrochloride]: the AC50 under setting [1] is 56.7 µM.
With `O=C(N[C@H]1N=C(c2ccccc2F)c2cccc3c2N(CC3)C1=O)c1cc2ccccc2[nH]1` [Pranazepide], the concentration at half-maximal activity (AC50) under setting [2] is 12.1 µM.
For the compound `COCCCOc1ccnc(C[S+]([O-])c2nc3ccccc3[nH]2)c1C` (centres unmarked) [Rabeprazole sodium], the AC50 under setting [2] amounted to 51.1 µM.
As to `Cc1ccc2nc(-c3ccc(N)cc3)sc2c1S(=O)(=O)O`, the AC50 under setting [2] was found to be 45.2 µM.
Same read-out and setting: with `NNC(N)=S` [Thiosemicarbazide] the figure was 59.3 µM; with `O=c1[nH]c(=O)n([C@H]2C[C@H](O)[C@@H](CO)O2)cc1F` [Floxuridine], 4.49 µM.
The same measure, in the same setting: with `CC1(CO)CN(c2ccccc2)NC1=O` (centres unmarked) [4-(Hydroxymethyl)-4-methyl-1-phenylpyrazolidin-3-one] the figure was 82.6 µM; with `CCCCCCCCCCCCCCn1cc[n+](C)c1` [1-Methyl-3-tetradecylimidazolium hexafluorophosphate], 68.5 µM.
On the same count and under the same terms, with `O=C1CCCCCCCCCCCC(=O)OCCO1` [1,4-Dioxacycloheptadecane-5,17-dione] the figure was 47.7 µM; with `CCCCCCCCc1ccc(S(=O)(=O)O)cc1` [Sodium 4-octylbenzenesulfonate], 53 µM.
Turning to `CCC(C)(CC)c1cc(NC(=O)c2c(OC)cccc2OC)on1` [Isoxaben], the half-maximal activity concentration (AC50) under setting [2] is above 90 µM.
Same read-out and setting: with `COc1ccc2c(c1OC)CN1CCc3cc4c(cc3[C@@H]1C2)OCO4` [Canadine] the figure was above 20 µM; with `C#CCC(Cc1cnc2nc(N)nc(N)c2n1)c1ccc(C(=O)N[C@@H](CCC(=O)O)C(=O)O)cc1` (some centres unmarked) [Pralatrexate], 0.687 µM.
In the case of `O=c1[nH]c(Cl)c(Cl)cc1Cl` [3,5,6-Trichloro-2-pyridinol], the half-maximal activity concentration (AC50) under setting [2] came out at 76.8 µM.

The record behind these values is paper PMC6792352, “Limited Chemical Structural Diversity Found to Modulate Thyroid Hormone Receptor in the Tox21 Chemical Library” (Environmental Health Perspectives, 2019).
